Test results reported in the supplement of paper PMC6555819.

Key:
Experiment in all cases: PBM binding z-score (relative to random genomic background probes); higher = stronger binding; sequences stand for … in GC…GCGATTGACAGCGTAGAATGAAGG
[1] = system: FXR:RXRa (NR concentration 270 nM, RXRa partner concentration 90 nM)
How it was run: (§1)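 Antibodies against each partner of ligand-free nuclear receptor dimers (one per run) detected binding on custom Agilent 4×180K protein-binding microarrays after 1 h incubation. The double-stranded probes had 34-nt variable regions carrying direct-repeat seeds, single-nucleotide variants, half-site ablations and random human genomic background sequences. Binding z-scores, from regression-normalized fluorescence, use the random background probes as reference.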

[2] = system: LXRa:RXRa (NR concentration 270 nM, RXRa partner concentration 90 nM)
How it was run: as §1

[3] = system: LXRa homodimer (NR concentration 270 nM)
How it was run: as §1

[4] = system: LXRb:RXRa (NR concentration 270 nM, RXRa partner concentration 90 nM)
How it was run: as §1

[5] = system: LXRb homodimer (NR concentration 270 nM)
How it was run: as §1

[6] = system: PPARa:RXRa (NR concentration 270 nM, RXRa partner concentration 90 nM)
How it was run: as §1

[7] = system: PPARg:RXRa (NR concentration 180 nM, RXRa partner concentration 90 nM)
How it was run: as §1

[8] = system: PPARg:RXRa 270nM:90nM, anti-RXR (NR concentration 270 nM, RXRa partner concentration 90 nM)
How it was run: as §1

[9] = system: PPARg:RXRa 30nM:10nM, anti-RXR (NR concentration 30 nM, RXRa partner concentration 10 nM)
How it was run: as §1

[10] = system: PPARg:RXRa 90nM:30nM, anti-RXR (NR concentration 90 nM, RXRa partner concentration 30 nM)
How it was run: as §1

Sequence | PBM binding z-score [1] | PBM binding z-score [2] | PBM binding z-score [3] | PBM binding z-score [4] | PBM binding z-score [5] | PBM binding z-score [6] | PBM binding z-score [7] | PBM binding z-score [8] | PBM binding z-score [9] | PBM binding z-score [10]
ATCTCTAGGTAAGACACAGTTCAGTGAAGAACGC | 0.376 | 1.1 | 1.08 | 0.767 | 1.15 | 0.964 | 1.03 | 1.98 | 0.784 | 1.72
TATACAGGGTCAAAGGCCAGACTACGAATGTCGA | 7.5 | 6.15 | 2.32 | 4.84 | 2.22 | 6.39 | 8.41 | 7.38 | 5.4 | 7.02
GCGACTGGGGCATCAGCAGGTTACCCTAACTTAA | -0.187 | -0.0714 | -0.26 | 0.646 | -1.16 | 1.32 | 0.617 | 0.949 | -0.87 | 0.118
TGCATGAGGTTAAAGATCAGGGAACGTGGCGTCG | 3.2 | 2.84 | 0.267 | 1.84 | 0.579 | 3.89 | 4.03 | 4.6 | 2.43 | 4.38
TCTTGTAGATCAATAGAGGTTATGAAAGTGCGCT | 0.99 | 3.56 | 0.696 | 1.68 | 0.325 | 1.9 | 0.356 | 2.08 | 2.99 | 2.41
CGTCCAAGGTCAGCAGCTCAGTGAAAGCGACGTG | 5.06 | 3.06 | -0.124 | 2.14 | -0.454 | 4 | 1.68 | 2.61 | 0.139 | 1.47
CCTCGTTGGTCAAGGTCACACACGCTATAGGTAC | 4.27 | 4.25 | 2.8 | 3.8 | 1.08 | 4.07 | 2.47 | 3.17 | 0.974 | 2.24
TCATATAGGTAAAAGGTGAAACTCGGTGTGGTAA | 2.3 | 2.26 | 0.259 | 2.39 | 0.198 | 5.64 | 9.08 | 8.59 | 8.64 | 9.69
CCTGCTAAGTCATGGTCAGCTAATCTACAGTATG | -0.197 | -0.105 | -0.185 | -0.137 | -0.307 | -0.22 | -0.135 | -0.368 | -0.358 | -0.204
TCTCGGGGGACACGAAGGTCAGAGCTTTCCAGAG | 2.9 | 2.88 | 0.575 | 4.36 | 6.23 | 3.77 | 1.86 | 3.73 | 3.31 | 3.45
ATCTCTAGGTAAAAGATCAGTGAATCCCGAGGAT | 0.18 | -0.223 | 0.0922 | -0.31 | 0.167 | 2.45 | 4.48 | 5.32 | 4.13 | 5.66
TCTTGTAGATCAATAGAGGTTAAGATAGTGCGCT | 1.04 | 3.81 | 0.813 | 1.97 | -0.0819 | 1.99 | 0.479 | 1.59 | 2.43 | 2.03
TTGAGTAGGTTAGGGGCATTCAGAATGGCGTCGA | 0.794 | 0.55 | 0.331 | 1.42 | 1.36 | 1.84 | 1.34 | 2.8 | 1.58 | 2.25
AGAACGAGGGCACGCTGAGGTGATAGCAGAGTAG | 1.52 | 0.73 | -0.584 | 0.0618 | -1 | 2.18 | 2.3 | 2.19 | 0.193 | 1.29
GAAACGAGGGCATTCGAGTTGATAGCATGGCGAT | 1.71 | 2.15 | -0.383 | 0.442 | -0.542 | 2.05 | 1.35 | 1.32 | 0.0683 | 0.829
GCTCGAAGGACAAGGTCAGAGCTTTGTCCGTAGA | 1.53 | 1.79 | -0.456 | 0.996 | -0.575 | 2.56 | 0.738 | 1.72 | -0.296 | 0.829
AATACAGGGTCAGTAGGCCAGAGTAGGTACGAAT | 3.97 | 3.63 | 0.625 | 2.61 | 0.737 | 4.47 | 5.91 | 5.01 | 1.93 | 3.86
AGAATTAGGTTAAGATCAGGGAAACAGAATACAT | 0.832 | 0.821 | 0.412 | 0.748 | 0.359 | 2.94 | 3.33 | 2.93 | 1.28 | 2.24
TCATATAGATAAAGGTGAAAGTCGAACGATATGA | 0.837 | 1.1 | 0.162 | 1.26 | 0.134 | 2.57 | 2.33 | 3.51 | 4.36 | 4.09
ACTATTAGTTGACTTAGGGCAACCGCTACGACGC | 0.0697 | 0.317 | -0.0272 | -0.056 | 0.492 | -0.0454 | 0.482 | -0.131 | 0.1 | -0.0911
ATCTCTGGGTAACCAAGTTCAGTGAATGCCGAAC | 0.227 | 0.778 | 0.498 | 0.621 | 0.534 | 1.09 | 0.329 | 0.858 | -0.0191 | 0.333
ACAGAGAGGTGAGTGAAGGTAACTCAGCTGGACG | 0.855 | 0.573 | -0.279 | 0.265 | 0.454 | 1.26 | 0.736 | 0.54 | -0.194 | 0.056

Sequence | PBM binding z-score [1] | PBM binding z-score [2] | PBM binding z-score [3] | PBM binding z-score [4] | PBM binding z-score [5] | PBM binding z-score [6] | PBM binding z-score [7] | PBM binding z-score [8] | PBM binding z-score [9] | PBM binding z-score [10]
GATACAGGGCCAGCTAGAGGCCAGAGTATGGAAA | -0.612 | -0.872 | -0.883 | -1.08 | -1.43 | -0.738 | 0.208 | -0.6 | -0.543 | -0.645
ATCTCTAGGTAAAGATAGCTCAGTGAATGCAAAT | -0.126 | -0.286 | -0.237 | -0.258 | 0.316 | -0.203 | 0.422 | 0.32 | 0.153 | 0.317
CCGACTGGTGCATAAGGTTACCATAAGCCAGCCC | 0.236 | 1.78 | 0.0222 | 0.722 | -0.632 | 1.04 | 0.64 | 1.03 | -0.311 | 0.705
CGTACTGGGCCAAGGTCATTGATCAGTCAAAGCA | 3.11 | 3.03 | 1.23 | 3 | -0.201 | 3.99 | 4.09 | 4.29 | 1.79 | 3.54
CTCGAAAGGTCGGTTGACGTGAGTATACGGATAA | 1.71 | 1.46 | 0.0257 | 1.44 | 0.0927 | 2.2 | 0.565 | 0.822 | 0.194 | 0.528
CCTTACGGGTCACGAGGTTATAGCGCGACGAGCG | 7 | 4.91 | 0.435 | 3.79 | -0.01 | 6.01 | 7.42 | 6.71 | 3.03 | 5.28
GCAGACAGGTGAAACGCAGGTAACTAAGGGTGGC | -0.237 | 0.0308 | -0.755 | -0.289 | -0.873 | 0.88 | 0.651 | -0.421 | -0.539 | -0.453
ACTATTAGTTGTCTTAGGGCAACCGATACGACGC | 0.119 | 0.0228 | 0.27 | 0.0317 | 0.936 | -0.245 | 0.651 | 0.232 | 0.276 | 0.044
TCTTGTAGATCAAAGGTTAAGAATGCCGAAGCCT | 2.11 | 2.06 | 0.248 | 1.94 | 0.134 | 4.68 | 7.84 | 7.95 | 8.02 | 8.37
TCGAGTAGGGTAGTCGGGGCATTCAGCCAACATA | -0.261 | -0.324 | -0.232 | 0.0407 | -0.844 | 0.109 | -0.307 | 0.468 | 0.525 | 0.442
CATCCAGGGTCAGCTAGGCCAGAGTAGGGACGGC | 4.57 | 3.12 | -0.152 | 2.1 | 0.239 | 4.34 | 2.97 | 3.3 | 0.549 | 1.89
ACTAGCAGGCCAAGTTTGTGTCACTCAAACAAAG | -0.566 | -0.667 | -0.358 | -0.814 | -0.886 | -0.219 | -0.46 | -0.574 | -0.538 | -0.746
CAAACTAGGTCAAGAGGTCAAAGTGCGCTTCCCG | 7.08 | 6.47 | 5.76 | 5.71 | 2.04 | 6.59 | 10.2 | 8.63 | 7.04 | 8.54
TCTTTTAGTTGAAGGGCAACCGACGAGTCCGTTT | 0.645 | 1.13 | 0.171 | 1 | 1.62 | 1.16 | -0.118 | 2.13 | 3.65 | 2.71
CCTATTAGTTGACCATGAGGGCAACCGAAGCTCG | 1.01 | 0.684 | 0.747 | 0.619 | 0.6 | 0.652 | 0.438 | 0.373 | -0.175 | 0.282
CAGCCTAGGTCAGGGCCAGGATAGGAGGAACGTT | 1.84 | 0.87 | -0.49 | 0.522 | -1.06 | 2.04 | 0.835 | 1.15 | -0.0382 | 0.556
TCTTGTAGATCAAGCAGGTTCAGAAAGCCTGAGT | 0.0146 | 0.179 | -0.177 | 0.301 | -0.777 | 0.691 | -0.504 | 1.16 | 2.45 | 1.72
TCAGACAGGTGAAGGTAACTCAGGTACGCAGTCG | 0.942 | 1.82 | -0.0918 | 1.2 | -0.116 | 1.34 | 0.719 | 2.37 | 3.89 | 2.98
TCTAGCAGGCCAGAGGGTCACTCATGAGGTACGG | 0.745 | 0.822 | -0.462 | 0.852 | -1.1 | 2.2 | 1.64 | 2.87 | 2.19 | 2.63
GCTGCTAGATCAACTGATGGTCAGCTAAAGCTCG | -0.351 | -0.658 | -0.708 | -0.94 | -1.09 | -0.675 | -0.337 | -0.606 | -0.466 | -0.434
ACTAGTTGGTCAGCTGAGGGCACACACAATTCGG | 0.819 | 0.0659 | 0.172 | 0.183 | -0.0227 | 0.606 | 0.887 | 0.572 | 0.27 | 0.385
AATCAAAGTTCACTAGGTAACGTAAGATTCAGCT | 4.99 | 5.49 | 4.91 | 3.21 | 1.43 | 4.48 | 5.39 | 4.91 | 2.47 | 3.92
